Data reported in PubChem BioAssay AID1076 (NMMLSC, 2008).
The source made the active and inactive calls.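 How the source made its calls: active means cell event count below 40, meaning activity score above 60 where score is 100 minus count; inactive means the rest.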

test: cytotoxicity in LNCaP prostate cells – cell-based, cell event count, single point, cytotoxicity control for prostate differentiation activator project, confirmation (AID 1076); settings: LNCaP cell loss, flow cytometry event count, 4 d; at 100 µM; stronger effect = lower value;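 further: counts scatter-gated live cells after medium removal discards detached dead cells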

Row | SMILES | cell event count
1 | COc1cc2c(C(=O)NCCCN3CCN(c4cccc(Cl)c4)CC3)cn(C)c(=O)c2cc1OC | 15 (inactive)
2 | O=C(Cn1ccc2ccccc2c1=O)NCCC(=O)N1CCN(c2cccc(C(F)(F)F)c2)CC1 | 232 (inactive)
3 | CCOC(=O)C1=C(O)CCn2c1nc1ccccc12 | 206 (inactive)
4 | CCN1CCCC1CNC(=O)c1cc2c(-c3cccc(OC)c3)nn(C)c2s1 (stereo unspecified) | 25 (inactive)
5 | CCc1nn(C(C)C(=O)N2CCc3ccccc3C2)c(=O)c2cc3occc3n12 (stereo unspecified) | 91 (inactive)
6 | CCCCn1c2c(c3ccccc31)CCc1nonc1-2 | 134 (inactive)
7 | O=C(CSc1c[nH]c2ccccc12)N1CCOCC1 | 297 (inactive)
8 | O=C(Nc1cccc(Cl)c1)N1CCN(Cc2ccccc2)CC1 | 42 (inactive)
9 | COc1cc2nc(N3CCN(C(=O)C4COc5ccccc5O4)CC3)nc(N)c2cc1OC (stereo unspecified) | 5 (inactive)
10 | Cc1oc(-c2ccccc2F)nc1CN1CCC(C(=O)NCc2ccco2)CC1 | 330 (inactive)
11 | CN(CCNC(=O)C1CC(=O)N(c2ccc(F)c(Cl)c2)C1)Cc1ccccc1 (stereo unspecified) | 79 (inactive)
12 | Cc1oc(-c2cccc(Cl)c2)nc1CN1CCC(C(=O)NCc2ccco2)CC1 | 100 (inactive)
13 | Cc1oc(-c2cccc(Cl)c2)nc1CN1CCCC(C(=O)NCc2ccco2)C1 (stereo unspecified) | 10 (inactive)
14 | CN1CCN(CC(=O)Nc2ccc(Cl)cc2Cl)CC1 | 117 (inactive)
15 | COc1cccc(Oc2cnc(N)nc2-c2ccc(OC)cc2O)c1 | 9 (inactive)
16 | CCOC(=O)N1CCC(NC(=O)c2cc3c(-c4ccc(Cl)cc4)nn(C)c3s2)CC1 | 342 (inactive)
17 | Nc1ccc(-n2ccnc2)cc1 | 173 (inactive)
18 | CCN1CCCC1CNC(=O)C1CCN(Cc2nc(-c3cccc(Br)c3)oc2C)CC1 (stereo unspecified) | 16 (inactive)
19 | CC(=O)c1cccc(NC2c3ccccc3C(=O)N2Cc2ccc3c(c2)OCO3)c1 (stereo unspecified) | 121 (inactive)

Row | SMILES | cell event count
20 | C=C(C)Cn1c(-c2ccccc2)nc2ccccc21 | 16 (inactive)
21 | Cc1ccccc1-c1nc(CN2CCC(C(=O)NCc3cccnc3)CC2)c(C)o1 | 268 (inactive)
22 | COc1ccc(CCn2c(=N)c(C(=O)NCc3ccco3)cc3c(=O)n4ccccc4nc32)cc1 | 32 (inactive)
23 | CCOC(=O)N1CCC(NC(=O)c2cc3c(-c4ccc(OC)c(OC)c4)nn(C)c3s2)CC1 | 151 (inactive)
24 | Cc1ccc(C(=O)/C=C/Nc2cccc(O)c2)cc1 | 17 (inactive)
25 | COc1ccc2c(c1OC)C(=O)N(C(C)C(=O)O)C2=O (stereo unspecified) | 56 (inactive)
26 | Cc1oc(-c2cccc(Cl)c2)nc1CN1CCC(C(=O)NCc2cccnc2)CC1 | 38 (inactive)
27 | CCCN(CCC)CCNC(=O)C1CCN(Cc2nc(-c3ccc(Cl)cc3)oc2C)CC1 | 55 (inactive)
28 | CC(C)N1CCC2(CC1)N=C(c1ccc3c(c1)OCO3)CC(c1cc(Cl)ccc1O)N2 (stereo unspecified) | 46 (inactive)
29 | Cc1nnc(NCc2n[nH]c(=O)c3ccccc23)c2ccccc12 | 47 (inactive)
30 | CCn1c(=N)n(CC(O)COc2cccc(C)c2)c2ccccc21 (stereo unspecified) | 2 (active)
31 | COc1ccc(CCNC(=O)C2CCCN(Cc3nc(-c4cccc(Cl)c4)oc3C)C2)cc1OC (stereo unspecified) | 21 (inactive)
32 | Cc1oc(-c2ccccc2F)nc1CN1CCC(C(=O)NCCC2=CCCCC2)CC1 | 17 (inactive)
33 | Cc1cc(=O)oc(C)c1C(=O)NCCCN1CCN(c2ccc(F)cc2)CC1 | 236 (inactive)
34 | N=c1n(CCO)c2ccccc2n1CCOc1ccc(Cl)cc1Cl | 18 (inactive)
35 | CCN1CCN(C(c2cccs2)C(C)NS(=O)(=O)c2ccc(Br)cc2)CC1 (stereo unspecified) | 17 (active)
36 | CC(C)(C)c1ccc(C(O)CCCN2CCC(C(O)(c3ccccc3)c3ccccc3)CC2)cc1 (stereo unspecified) | 12 (inactive)
37 | COc1ccc(-n2cc(-c3ccccc3)c3c(N4CCN(CCO)CC4)ncnc32)cc1 | 12 (inactive)
38 | COc1ccc(S(=O)(=O)Nc2ccc(F)c(Cl)c2)cc1OC | 18 (inactive)

same assay, conditions: LNCaP cell loss, flow cytometry event count, 4 d; event count; at 10 µM; stronger effect = lower value

Row | SMILES | cell event count
39 | COc1cc2c(C(=O)NCCCN3CCN(c4cccc(Cl)c4)CC3)cn(C)c(=O)c2cc1OC | 230
40 | O=C(Cn1ccc2ccccc2c1=O)NCCC(=O)N1CCN(c2cccc(C(F)(F)F)c2)CC1 | 258
41 | CCOC(=O)C1=C(O)CCn2c1nc1ccccc12 | 257
42 | CCN1CCCC1CNC(=O)c1cc2c(-c3cccc(OC)c3)nn(C)c2s1 (stereo unspecified) | 81.5
43 | CCc1nn(C(C)C(=O)N2CCc3ccccc3C2)c(=O)c2cc3occc3n12 (stereo unspecified) | 123
44 | CCCCn1c2c(c3ccccc31)CCc1nonc1-2 | 128
45 | O=C(CSc1c[nH]c2ccccc12)N1CCOCC1 | 149
46 | O=C(Nc1cccc(Cl)c1)N1CCN(Cc2ccccc2)CC1 | 132
47 | COc1cc2nc(N3CCN(C(=O)C4COc5ccccc5O4)CC3)nc(N)c2cc1OC (stereo unspecified) | 124
48 | Cc1oc(-c2ccccc2F)nc1CN1CCC(C(=O)NCc2ccco2)CC1 | 278
49 | CN(CCNC(=O)C1CC(=O)N(c2ccc(F)c(Cl)c2)C1)Cc1ccccc1 (stereo unspecified) | 202
50 | Cc1oc(-c2cccc(Cl)c2)nc1CN1CCC(C(=O)NCc2ccco2)CC1 | 189
51 | Cc1oc(-c2cccc(Cl)c2)nc1CN1CCCC(C(=O)NCc2ccco2)C1 (stereo unspecified) | 146
52 | CN1CCN(CC(=O)Nc2ccc(Cl)cc2Cl)CC1 | 198
53 | COc1cccc(Oc2cnc(N)nc2-c2ccc(OC)cc2O)c1 | 180
54 | CCOC(=O)N1CCC(NC(=O)c2cc3c(-c4ccc(Cl)cc4)nn(C)c3s2)CC1 | 118
55 | Nc1ccc(-n2ccnc2)cc1 | 126
56 | CCN1CCCC1CNC(=O)C1CCN(Cc2nc(-c3cccc(Br)c3)oc2C)CC1 (stereo unspecified) | 78
57 | CC(=O)c1cccc(NC2c3ccccc3C(=O)N2Cc2ccc3c(c2)OCO3)c1 (stereo unspecified) | 281

Row | SMILES | cell event count
58 | C=C(C)Cn1c(-c2ccccc2)nc2ccccc21 | 106
59 | Cc1ccccc1-c1nc(CN2CCC(C(=O)NCc3cccnc3)CC2)c(C)o1 | 208
60 | COc1ccc(CCn2c(=N)c(C(=O)NCc3ccco3)cc3c(=O)n4ccccc4nc32)cc1 | 225
61 | CCOC(=O)N1CCC(NC(=O)c2cc3c(-c4ccc(OC)c(OC)c4)nn(C)c3s2)CC1 | 398
62 | Cc1ccc(C(=O)/C=C/Nc2cccc(O)c2)cc1 | 74
63 | COc1ccc2c(c1OC)C(=O)N(C(C)C(=O)O)C2=O (stereo unspecified) | 53.5
64 | Cc1oc(-c2cccc(Cl)c2)nc1CN1CCC(C(=O)NCc2cccnc2)CC1 | 150
65 | CCCN(CCC)CCNC(=O)C1CCN(Cc2nc(-c3ccc(Cl)cc3)oc2C)CC1 | 120
66 | CC(C)N1CCC2(CC1)N=C(c1ccc3c(c1)OCO3)CC(c1cc(Cl)ccc1O)N2 (stereo unspecified) | 43.5
67 | Cc1nnc(NCc2n[nH]c(=O)c3ccccc23)c2ccccc12 | 219
68 | CCn1c(=N)n(CC(O)COc2cccc(C)c2)c2ccccc21 (stereo unspecified) | 50.5
69 | COc1ccc(CCNC(=O)C2CCCN(Cc3nc(-c4cccc(Cl)c4)oc3C)C2)cc1OC (stereo unspecified) | 247
70 | Cc1oc(-c2ccccc2F)nc1CN1CCC(C(=O)NCCC2=CCCCC2)CC1 | 402
71 | Cc1cc(=O)oc(C)c1C(=O)NCCCN1CCN(c2ccc(F)cc2)CC1 | 100
72 | N=c1n(CCO)c2ccccc2n1CCOc1ccc(Cl)cc1Cl | 272
73 | CCN1CCN(C(c2cccs2)C(C)NS(=O)(=O)c2ccc(Br)cc2)CC1 (stereo unspecified) | 62
74 | CC(C)(C)c1ccc(C(O)CCCN2CCC(C(O)(c3ccccc3)c3ccccc3)CC2)cc1 (stereo unspecified) | 90
75 | COc1ccc(-n2cc(-c3ccccc3)c3c(N4CCN(CCO)CC4)ncnc32)cc1 | 174
76 | COc1ccc(S(=O)(=O)Nc2ccc(F)c(Cl)c2)cc1OC | 144
